Compounds without any hit were thinned out: in the full panel of roughly 83,000, 20% have a hit.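 Cells were grown in 96-well plates and exposed to the test compound at a single concentration for 48 hours; results are reported as percent growth, with values below 10 considered active.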 Unmarked numbers belong to inactive results. The source made the active and inactive calls.
What follows are molecules tested on MDA-MB-468 breast (assay: NCI-60 one-dose screen, 48 h (100 = growth as untreated, 0 = no growth, -100 = all killed)). Conditions: 10 µM unless noted.

SMILES	growth
O=c1[nH]c(N2CCOCC2)nc2scc(-c3ccccc3)c12	86.2%
COc1ccc(C2[C@@H](Cl)C(=O)N2c2cc(OC)c(OC)c(OC)c2)cc1Cl (some centres not stated)	2.32% (active)
COC(=O)c1ccc(NC(N)=NCCC(C)(C)c2ccc(C(F)(F)F)cc2)nc1	-14.2% (active)
CCCCCCCCCCCCCCCCC(=O)O	102%
O=C(Cc1ccc(F)c(Cl)c1)Nc1cc(C2(C(F)(F)F)CC2)nn1CC1CCCCC1	-13.1% (active)
CCOc1ccc(/C=C/C=N/NC(N)=S)cc1	80.2%
c1ccc2c(NCCCn3ccnc3)c3oc4ccccc4c3nc2c1	-8.65% (active)
Cn1cc(-c2csc(-c3cccc(F)c3)n2)c2cccnc21	-49.6% [100 µM] (active)
CC(=O)c1nn(-c2ccccc2)/c(=N\N=C\c2coc3ccc(F)cc3c2=O)s1	115%
O=c1oc2ccc(Cl)cc2c(=O)n1-c1cc(C(F)(F)F)cc(C(F)(F)F)c1	-8.67% (active)
CCCCOc1nc2ccc(Cl)cc2cc1/C=C/C(=O)/C=C/c1ccc(OC)cc1	113%
O=C1CCC(=O)CC1	115%
NC(N)=Nc1ccc(Oc2cccc(NC(N)=Nc3ccc(Cl)c(C(F)(F)F)c3)c2)cn1	6.72% (active)
CCSC1=NC2C(N(CC)C(=O)N2CC)N1/N=C/C=C/c1ccccc1[N+](=O)[O-] (configuration not stated)	-0.585% (active)
Cc1ccc(OCCn2c(C)nn(-c3ccc(Cl)cc3)c2=O)cc1	124%
CCCCNc1cc(-c2cn[nH]c2-c2cc(C)cc(OC)c2)nc(-c2cccnc2)n1	78.4%
COc1ccc(-c2cnc3ccnn3c2-c2cc(OC)c(OC)c(OC)c2)cc1	2.83% (active)
COc1cc(C2C=C(C)N=C3SC=NN32)cc(OC)c1OC (configuration not stated)	102%
Cc1nn(-c2ccccc2)c2nc3nc4c(c(N)c3c(-c3ccc(Cl)cc3)c12)CCC4	99.3%
OC1CCN(CCCOc2c3ccc(Cl)cc3nc3c2oc2ccc(Cl)cc23)CC1	1% (active)
N#Cc1c(-c2cccs2)cc(-c2cnccn2)nc1SCC(=O)N/N=C/c1cccs1	64.6%
COc1ccc(-c2nc(SCC(C)C)nc(Nc3ccccc3)c2C#N)cc1	80.7%
NS(=O)(=O)c1ccc(-n2cc(-c3cccc(NC(=O)c4ccc(N5CCOCC5)c(C(F)(F)F)c4)c3)nn2)cc1	36.7%
COc1ccc(C(=O)NC(=O)Nc2ccc3c(c2)NC(=O)/C3=C\c2[nH]c(C)c(C(=O)O)c2C)cc1	76.2%
CCOC(=O)c1c(Nc2ccccc2)nn2c(-c3ccc(OC)cc3)ccnc12	91.1%
COc1ccc(-c2cc(-c3cccc(NS(C)(=O)=O)c3)nc(N)c2C#N)cc1	0.11% (active)
COc1ccc(OC)c(-c2nc(SCC(=O)c3ccc(Br)cc3)nc(Nc3ccc(S(N)(=O)=O)cc3)c2C#N)c1	43.9%

Reference: PubChem BioAssay (NCI)
